This is part of a sample that, as a whole, favours compounds with a hit. Of some 83,000 tested, about 20% had one in any assay.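 Results are percent growth after 48 hours of single-concentration exposure. 100 means growth as in untreated cells, lower positive values show inhibition; negative values down to -100 show cell death.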 A number with no mark means an inactive call. Activity calls are given as the source filed them. Rule for the calls: active = growth percent below 10; inactive = the rest.
Legend:
Test in all cases: NCI-60 one-dose screen, 48 h (100 = growth as untreated, 0 = no growth, -100 = all killed)
Conditions in all cases: 10 µM
K-562 leukemia = test system: K-562 leukemia
MALME-3M melanoma = test system: MALME-3M melanoma
MDA-MB-231 breast = test system: MDA-MB-231 breast
RXF 393 renal = test system: RXF 393 renal
SF-268 CNS = test system: SF-268 CNS
SF-295 CNS = test system: SF-295 CNS
SF-539 CNS = test system: SF-539 CNS
UACC-257 melanoma = test system: UACC-257 melanoma
M14 melanoma = test system: M14 melanoma
HCT-15 colon = test system: HCT-15 colon

SMILES | growth (K-562 leukemia) | growth (MALME-3M melanoma) | growth (MDA-MB-231 breast) | growth (RXF 393 renal) | growth (SF-268 CNS) | growth (SF-295 CNS) | growth (SF-539 CNS) | growth (UACC-257 melanoma) | growth (M14 melanoma) | growth (HCT-15 colon)
COc1cc(Cl)cc(-c2nn(-c3cccc(NC(=O)Nc4ccc(Cl)c(Cl)c4)c3)cc2-c2ccncc2)c1 | 10% | -19.8% (active) | -21% (active) | 4.46% (active) | 25.3% | -2.42% (active) | 20.9% | -11.5% (active) | 18.7% | 13.9%
NC(=O)c1ccc(-c2cccc3c(=O)nc(N4CCOCC4)oc23)cc1 | 110% | 85.4% | 91.9% | 104% | 93.8% | 93.9% | 102% | 104% | 97.8% | 102%
CCOC1(OCC)OC(c2ccccc2)=C(C#N)C(/C=C\c2ccccc2)C1(OCC)OCC (stereo not given) | 73.3% | 73.7% | 85.1% | 60.1% | 79.8% | 94.1% | 100% | 81% | 78% | 81.7%
O=C(Nc1ccc(CO)cc1)c1ccccc1Nc1ccnc(C(F)(F)F)c1 | 93.7% | 92.5% | 96.9% | 120% | 99.3% | 111% | 101% | 102% | 99.8% | 103%
COc1cc2cc3c(nc2cc1OC)CCN3Cc1ccc(NC(=O)c2ccc(Cl)c(C(F)(F)F)c2)cc1 | 94.7% | 68.8% | 85.4% | 94.5% | 102% | 92.8% | 81.1% | 86.6% | 104% | 95.8%
N#CCCN(NC(=O)OCc1ccccc1)C(=O)OCc1ccccc1 | 106% | 105% | 113% | 111% | 106% | 99.1% | 106% | 107% | 103% | 107%
CS(=O)(=O)Nc1cccc(-c2cc(-c3ccccc3Cl)c(C#N)c(N)n2)c1 | 14.1% | 24.8% | 49.1% | 6.08% (active) | 49.2% | 7.3% (active) | -14.4% (active) | 74.3% | 23.4% | 30.1%
COc1cc(-c2cc(/C=C/C(=O)c3ccc4c(c3)OCO4)[nH]n2)cc(OC)c1OC | 22.3% | 95.7% | 64.5% | 75.4% | 85.3% | 19.5% | 3.66% (active) | 107% | 101% | 63.9%
O=S(=O)(NCCNc1nccc(-c2c(-c3ccc(F)cc3)nc3sccn23)n1)c1ccc2ccccc2c1 | 54.6% | 81.2% | 98.3% | 91.3% | 68.3% | 68.2% | 104% | 71% | 82.9% | 76.4%
O=C1ON=[N+](c2ccc(Cc3ccc([N+]4=NOC(=O)C4CN4CCOCC4)cc3)cc2)C1CN1CCOCC1 (stereo not given) | 26.4% | 65.6% | 60.5% | 72.2% | 78.3% | 44.1% | 77.5% | 75.1% | 69.5% | 78.6%
COc1ccc(-c2nc(-c3nc4ccc(Cl)cc4[nH]3)c3ccccn23)cc1 | 55.8% | -10.8% (active) | 11.8% | -54.8% (active) | -8.4% (active) | 6.74% (active) | -13.7% (active) | 49.4% | 62.3% | 62.8%
COc1cc(NC(=O)CCSc2nc3ccc(C)cc3c(=O)n2Cc2ccccc2)cc(OC)c1OC | 78% | 33.8% | 52.5% | 36.4% | 40.4% | 59.4% | 33.5% | 57.1% | 87.4% | 76.5%
FC(F)(F)c1ccc(-c2cnc(Cl)nc2N2CCC3(CC2)OCCO3)cc1 | 93.2% | 78.4% | 102% | 105% | 93.5% | 89.7% | 99.3% | 106% | 96.6% | 93.6%
COc1cc(/C=N/NC(=O)c2ccccc2Nc2cccc(C(F)(F)F)c2)cc(OC)c1OC | 12.3% | 11.5% | 28.5% | 4.73% (active) | 20.4% | -14.8% (active) | -0.572% (active) | 49.6% | 177% | 7.05% (active)
N#CCCN1C/C(=C/c2ccc(Br)cc2)C(=O)/C(=C/c2ccc(Br)cc2)C1 | 3.42% (active) | -48.4% (active) | -39.4% (active) | -89.1% (active) | -36.2% (active) | -20.2% (active) | -55.1% (active) | -33.5% (active) | -55.1% (active) | 0.513% (active)
O=C1Nc2ccc(Cl)cc2/C1=C\c1c(-c2ccc(Cl)cc2)nc2sc(C3CC3)nn12 | 76.1% | 42% | 43.7% | 21.1% | 34% | 41.4% | 8.81% (active) | 63.2% | 74.2% | 77.6%
N=C(N)c1ccc(-c2ccc(-c3ccccc3)o2)nc1 | 30.2% | 91.9% | 50.2% | 106% | 91.2% | 81% | 92% | 94.6% | 97.9% | 81.1%
COc1cc(NC(=O)c2sc3nc4c(cc3c2N)C(O)CCC4)cc(OC)c1 (stereo not given) | 27.9% | 77.6% | 88.9% | 90.4% | 103% | 87.5% | 87.7% | 89.2% | 75.4% | 60.1%
CC/C(C)=C(\C)C(=O)O | 100% | 99.7% | 111% | 110% | 105% | 94.7% | 104% | 91.7% | 104% | 107%
O=C(Nc1ccc(Cl)cc1)N1NC(c2ccc(Cl)cc2)C=C1c1ccccc1 (stereo not given) | 103% | 100% | 106% | 102% | 103% | 105% | 112% | 99.7% | 102% | 103%
COc1cc(-c2cc(/C=C3\C(=O)Nc4cc(Cl)ccc43)[nH]n2)cc(OC)c1OC | 23.4% | -22.9% (active) | 34.2% | 75.3% | 56.7% | 32.6% | 48.9% | 78% | 19.6% | 13.6%
O=C(Nc1cccc(-n2cc(-c3ccncc3)c(-c3ccc(O)c(Cl)c3)n2)c1)c1cccc(C(F)(F)F)c1 | 19.3% | 24.6% | -58.9% (active) | -12.4% (active) | 51.7% | 7.62% (active) | 27.4% | 33.3% | 28.4% | 23.8%
O=S(=O)(NCCCNc1nccc(-c2c(-c3ccc(F)cc3)nc3sccn23)n1)c1ccc2ccccc2c1 | 3.75% (active) | 50.3% | 34.9% | 66.7% | 40.3% | 43.7% | 85.3% | 56.8% | 47.7% | 35.1%
CC(C)(C)c1ccc(N2CSC(=S)N(c3ccc(C(C)(C)C)cc3)C2)cc1 | 90.1% | 85.8% | 97.4% | 144% | 109% | 99.9% | 97.9% | -6.73% (active) | 95.9% | 94.7%
O=C1/C(=C\c2ccc(F)cc2)CN(C(=O)c2ccccc2F)C/C1=C\c1ccc(F)cc1 | -0.921% (active) | -55.2% (active) | -38.7% (active) | -83.2% (active) | 0.452% (active) | -30.7% (active) | 0.221% (active) | -28.2% (active) | -48.4% (active) | -16.3% (active)
O=C(Nc1cccc(-n2cc(-c3ccncc3)c(-c3ccc(O)c(Cl)c3)n2)c1)c1ccc(N2CCOCC2)c(C(F)(F)F)c1 | 3.17% (active) | 21.3% | -30.5% (active) | -8.59% (active) | 63.2% | -39.7% (active) | -28% (active) | 60.1% | 36.8% | 16.6%
CN(C)c1ccc(-c2cc(-c3cccc(NS(C)(=O)=O)c3)nc(N)c2C#N)cc1 | 10.9% | -7.09% (active) | -8.96% (active) | 20.3% | 20.8% | 0.228% (active) | 3.52% (active) | 80.4% | 11.6% | 24%
